# Results as given in paper PMC5540273 (PLoS ONE, 2017).
# Legend:
# Details in all cases: concentration: 1 μM, replicates: in singlicate; n = 1
# ACVR1B = system: ACVR1B
# ACVR1 = system: ACVR1
# ACVR2A = system: ACVR2A
# ACVR2B = system: ACVR2B
# ACVRL1 = system: ACVRL1
# ADCK3 = system: T1, ADCK3
# T1 construct: gene CABC1
# ADCK4 = system: ADCK4
# AKT1 = system: AKT1
# AKT2 = system: AKT2
# AKT3 = system: AKT3
# 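Further: KINOMEscan kinase panel screen.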
SMILES,%Inh (ACVR1B) [%],%Inh (ACVR1) [%],%Inh (ACVR2A) [%],%Inh (ACVR2B) [%],%Inh (ACVRL1) [%],%Inh (ADCK3) [%],%Inh (ADCK4) [%],%Inh (AKT1) [%],%Inh (AKT2) [%],%Inh (AKT3) [%]
Nc1ncnc2c1ncn2-c1cccc2ccccc12 [SKF-97184],0,0,0,0,26,0,52,8,0,0
FC(F)(F)c1ccc(-c2ncn(CCCN3CCOCC3)c2-c2ccncc2)cc1 [SB-217780],10,0,0,0,4,1,8,0,0,28
Nc1nccc2scc(-c3ccc4c(c3)CCN4C(=O)Cc3ccccc3)c12 [GSK2576924],0,10,42,0,0,13,0,0,11,0
Cl.c1ccc(Cn2cnc3cc(Nc4ncnc5ccccc45)ccc32)cc1 [GW272142],0,17,0,2,0,13,34,0,3,0
Cc1cccc(-c2nc(Nc3ccc4c(cnn4C)c3)c3ccccc3n2)n1 [GW876731],64,0,2,0,0,8,4,21,0,20
CCc1nc(-c2cccc(C)c2)c(-c2ccncc2)s1,20,3,5,0,5,55,0,0,0,0
Cc1cc(Nc2nc(-c3cccc(C)n3)nc3ccccc23)ccn1 [GW872411],73,0,2,13,0,0,0,0,0,2
COC(=O)c1c(-c2ccccc2)c2cc(Br)ccc2c(=O)n1Cc1ccc(NC(=O)CCC(=O)O)cc1,0,0,0,0,0,0,0,12,11,0
Cc1ccccc1COc1cc(-n2cnc3cc(Cl)ccc32)sc1C(N)=O [GW813349],0,0,10,19,3,12,0,0,3,6
Cc1nn2c(=O)cc(N3CCOCC3)nc2n1Cc1cccc(Cl)c1Cl [GSK2342769],0,12,0,0,42,10,4,0,14,0
COc1ccc(Nc2nccc(N3CCC(NS(=O)(=O)c4ccc(NC(C)=O)cc4)C3)n2)cc1 (stereo not shown) [GSK1379729],3,34,32,22,8,9,38,0,7,0
COc1ccc(CNC(=O)NC2CCN(c3ccnc(Nc4ccc(F)cc4)n3)C2)cc1 (stereo not shown) [GSK1379706],0,49,0,5,0,29,48,0,0,0
Cc1c(Cn2c(C)nn3c(=O)cc(N4CCO[C@H](C)C4)nc23)cccc1C(F)(F)F [GSK2373690],0,2,3,0,0,22,24,0,6,28
CCCNC(=O)Nc1ccc(Oc2ncnc3ccn(C)c23)cc1,13,0,2,0,0,0,0,7,8,0
O=C1NC(=O)C(c2ccccc2)=C1Nc1cccc(O)c1 [SB-390534],0,22,0,0,0,0,0,0,0,0
Nc1nc(-c2ccccc2F)c(-c2ccnc3ccccc23)s1 [GW560459],0,6,0,0,0,0,22,0,0,0
Cc1nnc(-c2ccc3ncn(-c4ccc(S(C)=O)cc4)c3c2)o1 (stereo not shown),15,0,0,0,9,5,0,0,0,0
CN(C)c1cc(-c2ccc3c(N)n[nH]c3c2)nc(N)n1 [GSK2219329],0,0,0,1,0,9,23,0,0,0
COc1cccc(C2=C(N(C)c3ccccc3)C(=O)NC2=O)c1 [SB-334865],0,28,0,3,0,4,21,0,13,0

SMILES,%Inh (ACVR1B) [%],%Inh (ACVR1) [%],%Inh (ACVR2A) [%],%Inh (ACVR2B) [%],%Inh (ACVRL1) [%],%Inh (ADCK3) [%],%Inh (ADCK4) [%],%Inh (AKT1) [%],%Inh (AKT2) [%],%Inh (AKT3) [%]
COc1cccc(-n2cnc3c(N)ncnc32)c1 [SKF-97416],22,0,3,0,11,0,8,1,0,22
Fc1cccc(CSc2nnc(-c3ccc4c(c3)CCO4)o2)c1,17,0,0,0,0,0,6,12,14,0
Nc1ncnc2c1ncn2-c1ccc(Cl)cc1 [AH2635],0,3,0,16,0,24,33,0,0,0
COc1cc2ncn(-c3cc(OCc4ccncc4Br)c(C(N)=O)s3)c2cc1OC [GW854278],9,5,8,2,0,15,0,0,0,0
O=C(NCc1cccs1)c1cc(C(=O)c2c(Cl)cccc2Cl)c[nH]1 [GW823670],12,0,0,0,5,0,0,0,0,0
O=C(Nc1n[nH]c2nc(-c3ccccc3)c(Br)cc12)C1CC1 [SB-708998],0,21,24,7,21,4,1,7,4,0
COc1ccc(-c2coc3ccc(-c4nnc(SCc5cccc(C#N)c5)o4)cc23)cc1,6,6,0,0,0,21,0,0,2,0
Nc1n[nH]c2nnc(-c3ccccc3)c(-c3ccccc3)c12 [GW554060],0,21,0,0,0,27,36,0,16,0
CCC(=O)c1c(-c2ccccc2)c2cc(Cl)ccc2c(=O)n1Cc1cc(S(C)(=O)=O)n(CC(F)F)n1,0,0,0,0,0,0,0,0,0,0
O=C(Nc1n[nH]c2nc(-c3ccccc3)c(Cl)cc12)C1CC1 [SB-734909],7,0,7,8,0,0,0,0,0,0
Cc1ccc(-c2ccc3c(ccc4sc5c(c43)NC[C@@H](C)N=C5N(C)C)n2)cn1,0,0,0,0,12,0,0,0,0,0
COc1cc(Nc2nccc(N3CCC(NC(=O)C(C)c4ccc(Cl)cc4)C3)n2)cc(OC)c1OC (stereo not shown) [GSK1379757],0,4,0,12,0,3,69,0,0,0
COc1cc(Nc2ccnc3ccc(C(F)(F)F)cc23)cc(OC)c1OC [GW577382],0,67,0,0,52,86,54,0,20,0
CCCC(=O)Nc1n[nH]c2ncc(-c3cccc4ccccc34)cc12 [SB-642057],0,26,0,9,59,5,5,0,39,0
CCS(=O)(=O)c1ccc(OC)c(Nc2ncc(-c3ccc(F)cc3)o2)c1.Cl [GW591947],0,0,0,0,0,1,15,0,0,9
Cn1c(=O)c(F)c(Nc2ccc(I)cc2F)c2c(=O)n(OC[C@H](O)CO)cnc21,0,14,29,28,1,21,0,15,0,0
COC(=O)c1c(-c2ccccc2)c2cc(C)ccc2c(=O)n1Cc1ccccc1,0,0,7,0,0,0,0,0,3,0
COc1cc2ncn(-c3cc(OCc4ccc(S(C)(=O)=O)cc4)c(C(N)=O)s3)c2cc1OC [GW869979],0,51,0,0,4,31,0,0,0,0
